Common to all, as to experiment: DAPPL (digital affinity profiling via proximity ligation, sequencing); 10 mM Tris-HCl pH 7.5, 50 mM NaCl, 1 mM DTT, 4% glycerol, room temperature, 30 min; GST-TFs on glutathione beads, 16-mer random dsDNA library, 0.1% formaldehyde crosslink after washing; high values mean tight binding
Holding throughout (settings): protein: recombinant; tags: N-terminal GST; dsDNA, one strand shown

The target of one assay is T1, GABPA (Homo sapiens, UniProt Q06546 1-454).
T1 sequence: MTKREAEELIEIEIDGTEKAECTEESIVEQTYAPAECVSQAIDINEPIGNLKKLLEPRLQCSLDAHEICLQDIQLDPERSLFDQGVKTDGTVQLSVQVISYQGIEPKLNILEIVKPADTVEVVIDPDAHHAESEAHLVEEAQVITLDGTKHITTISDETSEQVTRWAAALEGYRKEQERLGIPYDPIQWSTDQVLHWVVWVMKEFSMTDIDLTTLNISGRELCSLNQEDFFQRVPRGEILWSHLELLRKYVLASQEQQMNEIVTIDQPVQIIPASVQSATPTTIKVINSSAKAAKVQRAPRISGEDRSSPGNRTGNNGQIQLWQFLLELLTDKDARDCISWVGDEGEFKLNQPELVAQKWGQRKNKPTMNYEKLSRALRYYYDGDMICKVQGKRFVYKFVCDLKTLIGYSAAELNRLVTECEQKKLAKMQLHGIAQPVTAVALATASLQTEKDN
Summed up: (§1)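 The binding signal reported is, for every hexamer, its read frequency for a factor over its read frequency for the tag-only sample. Reads came from pools of yeast-expressed, GST-fused human transcription factors on glutathione beads, barcoded with DNA and mixed with that sample, which were incubated with 200 nmole of a random double-stranded 16-mer DNA library in Tris/NaCl/DTT/glycerol buffer at room temperature for 30 min. After washing, the pools were crosslinked with 0.1% formaldehyde, proximity-ligated with BsaI/T4 ligase for 1 h at 37 °C, PCR-amplified and sequenced on an Illumina NextSeq500.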

In the next assay the target is T2, ERG (Homo sapiens, UniProt P11308 1-479).
T2 sequence: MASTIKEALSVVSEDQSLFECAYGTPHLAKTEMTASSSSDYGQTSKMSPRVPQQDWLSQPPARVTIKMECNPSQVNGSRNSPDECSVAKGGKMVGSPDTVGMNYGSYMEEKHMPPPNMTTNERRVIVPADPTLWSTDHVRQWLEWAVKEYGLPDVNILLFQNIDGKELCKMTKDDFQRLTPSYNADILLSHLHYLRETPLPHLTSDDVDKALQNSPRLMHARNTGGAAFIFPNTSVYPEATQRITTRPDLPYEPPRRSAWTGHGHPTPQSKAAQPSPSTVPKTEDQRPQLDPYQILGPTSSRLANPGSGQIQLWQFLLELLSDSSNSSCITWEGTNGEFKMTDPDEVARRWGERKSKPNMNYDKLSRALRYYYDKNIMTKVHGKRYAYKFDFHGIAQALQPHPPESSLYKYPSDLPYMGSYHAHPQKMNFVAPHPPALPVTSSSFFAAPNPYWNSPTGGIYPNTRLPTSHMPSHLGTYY
Summed up:
as §1

The target in the next assay is ELF1 (Homo sapiens, UniProt P32519 1-619). An outline of the steps:
as §1

A further assay concerns the target T3, EHF (Homo sapiens, UniProt Q9NZC4 1-300).
T3 sequence: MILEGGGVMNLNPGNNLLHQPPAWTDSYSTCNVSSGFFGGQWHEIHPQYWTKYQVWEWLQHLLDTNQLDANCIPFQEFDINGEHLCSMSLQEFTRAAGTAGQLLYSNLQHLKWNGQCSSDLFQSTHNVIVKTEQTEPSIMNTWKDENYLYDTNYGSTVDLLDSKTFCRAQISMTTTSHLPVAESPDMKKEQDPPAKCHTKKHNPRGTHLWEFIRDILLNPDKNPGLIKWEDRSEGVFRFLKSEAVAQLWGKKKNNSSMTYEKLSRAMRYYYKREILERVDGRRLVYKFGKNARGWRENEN
Summed up:
as §1

The target of another assay is SPIB (Homo sapiens, UniProt Q01892 1-262). Summed up: as §1
Sequence of SPIB (Q01892 whole entry): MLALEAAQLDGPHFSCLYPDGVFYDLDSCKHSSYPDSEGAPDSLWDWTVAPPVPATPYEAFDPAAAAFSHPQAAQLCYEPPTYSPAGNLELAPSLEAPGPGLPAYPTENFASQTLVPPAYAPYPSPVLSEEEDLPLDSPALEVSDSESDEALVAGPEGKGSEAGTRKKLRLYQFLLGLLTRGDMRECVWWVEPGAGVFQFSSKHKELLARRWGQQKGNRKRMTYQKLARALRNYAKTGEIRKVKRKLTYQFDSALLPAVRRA
The target in the next assay is T4, FEV (Homo sapiens, UniProt Q99581 1-238).
T4 sequence: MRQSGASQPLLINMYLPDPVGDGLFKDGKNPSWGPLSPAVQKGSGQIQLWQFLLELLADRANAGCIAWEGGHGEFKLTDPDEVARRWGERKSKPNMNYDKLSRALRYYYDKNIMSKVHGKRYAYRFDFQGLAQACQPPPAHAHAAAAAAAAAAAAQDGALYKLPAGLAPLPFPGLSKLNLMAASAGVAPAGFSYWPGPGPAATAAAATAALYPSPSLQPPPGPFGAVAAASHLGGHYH
An outline of the steps: as §1

The next assay addresses ETV5 (Homo sapiens, UniProt P41161 1-510). An outline of the steps: as §1
In the next assay the target is ELF4 (Homo sapiens, UniProt Q99607 1-663). An outline of the steps: as §1
Sequence of ELF4 (Q99607 whole entry): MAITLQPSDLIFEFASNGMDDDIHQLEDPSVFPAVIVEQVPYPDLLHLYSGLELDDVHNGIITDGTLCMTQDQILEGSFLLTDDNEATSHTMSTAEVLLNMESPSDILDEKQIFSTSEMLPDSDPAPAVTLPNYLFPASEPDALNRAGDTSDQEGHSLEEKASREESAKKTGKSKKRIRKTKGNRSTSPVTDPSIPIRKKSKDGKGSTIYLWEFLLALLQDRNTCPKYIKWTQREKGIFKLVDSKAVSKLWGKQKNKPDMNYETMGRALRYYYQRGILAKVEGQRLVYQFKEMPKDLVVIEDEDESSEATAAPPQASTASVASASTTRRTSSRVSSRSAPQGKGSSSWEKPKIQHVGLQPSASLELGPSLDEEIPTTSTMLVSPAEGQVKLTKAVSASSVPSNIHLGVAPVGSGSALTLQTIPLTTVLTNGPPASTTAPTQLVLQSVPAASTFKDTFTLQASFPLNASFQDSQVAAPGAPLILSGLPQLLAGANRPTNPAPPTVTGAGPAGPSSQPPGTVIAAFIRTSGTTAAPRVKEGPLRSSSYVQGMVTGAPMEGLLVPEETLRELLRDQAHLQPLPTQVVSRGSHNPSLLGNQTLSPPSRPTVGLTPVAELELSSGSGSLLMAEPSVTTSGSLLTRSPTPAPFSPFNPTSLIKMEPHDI
In a further assay the target is T5, ETV2 (Homo sapiens, UniProt O00321 1-342).
T5 sequence: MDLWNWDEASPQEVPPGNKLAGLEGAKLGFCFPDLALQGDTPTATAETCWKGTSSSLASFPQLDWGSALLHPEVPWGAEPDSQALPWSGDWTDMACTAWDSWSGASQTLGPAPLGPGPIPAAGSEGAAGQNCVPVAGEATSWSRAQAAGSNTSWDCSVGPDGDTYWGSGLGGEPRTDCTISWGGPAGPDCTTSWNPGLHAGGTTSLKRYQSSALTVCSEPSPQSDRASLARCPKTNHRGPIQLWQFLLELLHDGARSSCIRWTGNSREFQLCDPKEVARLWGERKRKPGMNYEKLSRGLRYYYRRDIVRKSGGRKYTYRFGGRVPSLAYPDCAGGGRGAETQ
Summed up: as §1

For another assay, the target named is T6, ELF3 (Homo sapiens, UniProt P78545 1-371).
T6 sequence: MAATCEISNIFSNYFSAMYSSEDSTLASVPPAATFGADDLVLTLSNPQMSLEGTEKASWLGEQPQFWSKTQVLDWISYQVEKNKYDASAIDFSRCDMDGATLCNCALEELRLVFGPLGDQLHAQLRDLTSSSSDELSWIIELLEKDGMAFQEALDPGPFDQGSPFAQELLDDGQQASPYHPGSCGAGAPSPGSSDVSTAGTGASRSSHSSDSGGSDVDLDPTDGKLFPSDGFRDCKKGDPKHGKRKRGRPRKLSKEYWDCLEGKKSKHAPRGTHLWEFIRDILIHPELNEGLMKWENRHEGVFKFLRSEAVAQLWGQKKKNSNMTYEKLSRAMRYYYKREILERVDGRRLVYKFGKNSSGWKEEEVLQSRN
Summed up: as §1

The next assay concerns the target ETV1 (Homo sapiens, UniProt P50549 1-477). An outline of the steps: as §1
In the next assay the target is T7, ERF (Homo sapiens, UniProt P50548 1-548).
T7 sequence: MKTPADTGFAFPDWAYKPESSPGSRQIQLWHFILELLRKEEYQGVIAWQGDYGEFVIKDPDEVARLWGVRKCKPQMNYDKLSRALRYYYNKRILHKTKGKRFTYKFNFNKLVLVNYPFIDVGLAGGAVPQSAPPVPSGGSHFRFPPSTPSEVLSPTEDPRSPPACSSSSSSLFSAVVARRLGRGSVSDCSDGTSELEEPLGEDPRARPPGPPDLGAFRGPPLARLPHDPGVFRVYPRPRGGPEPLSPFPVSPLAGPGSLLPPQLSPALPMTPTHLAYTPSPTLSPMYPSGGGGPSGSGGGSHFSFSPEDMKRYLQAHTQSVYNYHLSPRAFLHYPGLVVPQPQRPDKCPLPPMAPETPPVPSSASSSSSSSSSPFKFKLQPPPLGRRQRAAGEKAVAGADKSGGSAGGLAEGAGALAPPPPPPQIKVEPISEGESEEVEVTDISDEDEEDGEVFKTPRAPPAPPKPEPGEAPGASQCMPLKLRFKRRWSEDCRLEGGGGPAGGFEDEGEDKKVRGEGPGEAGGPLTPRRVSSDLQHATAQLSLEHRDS
Summed up:
as §1

Another assay has as its target T8, ETV3L (Homo sapiens, UniProt Q6ZN32 1-361).
T8 sequence: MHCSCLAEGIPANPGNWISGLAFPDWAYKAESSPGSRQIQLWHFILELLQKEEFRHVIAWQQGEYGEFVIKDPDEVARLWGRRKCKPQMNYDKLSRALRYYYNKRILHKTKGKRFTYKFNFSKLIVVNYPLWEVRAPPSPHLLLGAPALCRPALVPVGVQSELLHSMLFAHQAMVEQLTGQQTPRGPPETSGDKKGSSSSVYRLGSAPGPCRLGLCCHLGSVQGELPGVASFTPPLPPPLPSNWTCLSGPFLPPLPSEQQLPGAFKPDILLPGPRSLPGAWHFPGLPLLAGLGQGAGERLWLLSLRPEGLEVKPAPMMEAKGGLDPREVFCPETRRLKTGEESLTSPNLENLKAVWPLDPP
An outline of the steps: as §1

In the next assay the target is T9, SPDEF (Homo sapiens, UniProt O95238 1-335).
T9 sequence: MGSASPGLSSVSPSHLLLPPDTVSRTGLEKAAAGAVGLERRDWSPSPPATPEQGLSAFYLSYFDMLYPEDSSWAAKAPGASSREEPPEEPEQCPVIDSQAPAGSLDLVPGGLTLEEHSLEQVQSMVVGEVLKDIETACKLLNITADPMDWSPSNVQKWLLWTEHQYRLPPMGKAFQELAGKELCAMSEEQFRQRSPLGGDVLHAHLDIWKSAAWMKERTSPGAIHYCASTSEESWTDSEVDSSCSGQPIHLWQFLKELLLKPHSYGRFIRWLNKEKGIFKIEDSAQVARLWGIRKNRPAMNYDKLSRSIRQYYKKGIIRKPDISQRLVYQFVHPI
Summed up:
as §1

Another assay deals with T10, ETV7 (Homo sapiens, UniProt Q9Y603 1-341).
T10 sequence: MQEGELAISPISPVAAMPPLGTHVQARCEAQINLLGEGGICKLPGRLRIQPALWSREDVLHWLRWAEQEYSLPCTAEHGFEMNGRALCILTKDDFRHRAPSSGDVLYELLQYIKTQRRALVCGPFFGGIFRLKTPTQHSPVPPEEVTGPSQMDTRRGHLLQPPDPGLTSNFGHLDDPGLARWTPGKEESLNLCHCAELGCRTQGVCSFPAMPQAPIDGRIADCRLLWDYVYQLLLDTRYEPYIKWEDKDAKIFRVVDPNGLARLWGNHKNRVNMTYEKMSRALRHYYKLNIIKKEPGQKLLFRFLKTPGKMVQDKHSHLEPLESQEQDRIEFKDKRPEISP
Summed up: as §1

Another assay concerns the target T11, ETV3 (Homo sapiens, UniProt P41162-2 1-143).
T11 sequence: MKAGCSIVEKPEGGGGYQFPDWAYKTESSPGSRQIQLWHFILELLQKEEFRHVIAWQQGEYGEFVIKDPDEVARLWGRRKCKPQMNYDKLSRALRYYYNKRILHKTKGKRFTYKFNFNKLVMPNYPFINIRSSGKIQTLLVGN
An outline of the steps: as §1

Sequence of ETV1 (P50549 whole entry): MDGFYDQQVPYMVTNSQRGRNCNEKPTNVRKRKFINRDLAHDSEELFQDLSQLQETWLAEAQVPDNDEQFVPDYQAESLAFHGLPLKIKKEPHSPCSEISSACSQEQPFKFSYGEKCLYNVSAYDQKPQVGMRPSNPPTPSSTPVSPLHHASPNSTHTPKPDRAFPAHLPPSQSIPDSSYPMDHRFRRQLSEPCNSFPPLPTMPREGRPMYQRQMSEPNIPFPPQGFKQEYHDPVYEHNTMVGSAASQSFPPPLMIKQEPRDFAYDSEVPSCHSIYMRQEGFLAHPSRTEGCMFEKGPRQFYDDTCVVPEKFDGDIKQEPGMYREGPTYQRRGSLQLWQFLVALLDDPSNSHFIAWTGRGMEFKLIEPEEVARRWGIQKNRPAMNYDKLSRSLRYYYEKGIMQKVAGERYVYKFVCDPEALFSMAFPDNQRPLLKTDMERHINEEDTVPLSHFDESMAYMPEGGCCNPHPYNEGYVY
Sequence of ELF1 (P32519 whole entry): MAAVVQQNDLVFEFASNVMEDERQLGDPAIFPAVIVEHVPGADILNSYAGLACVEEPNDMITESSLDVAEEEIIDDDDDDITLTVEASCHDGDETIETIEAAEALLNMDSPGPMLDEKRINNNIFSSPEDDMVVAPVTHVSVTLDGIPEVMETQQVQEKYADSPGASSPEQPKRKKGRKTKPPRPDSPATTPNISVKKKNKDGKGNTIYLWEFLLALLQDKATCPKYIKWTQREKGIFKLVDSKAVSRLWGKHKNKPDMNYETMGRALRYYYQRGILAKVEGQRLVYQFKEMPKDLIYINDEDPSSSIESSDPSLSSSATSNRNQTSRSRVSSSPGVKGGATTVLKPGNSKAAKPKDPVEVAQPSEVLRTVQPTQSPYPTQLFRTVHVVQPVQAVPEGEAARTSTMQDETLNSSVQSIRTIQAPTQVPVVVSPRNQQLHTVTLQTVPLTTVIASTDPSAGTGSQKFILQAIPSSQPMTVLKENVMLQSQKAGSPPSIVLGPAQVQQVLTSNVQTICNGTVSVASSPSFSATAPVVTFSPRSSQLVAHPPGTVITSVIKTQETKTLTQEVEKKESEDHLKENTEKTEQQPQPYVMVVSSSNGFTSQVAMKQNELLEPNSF
Sequence of ETV5 (P41161 whole entry): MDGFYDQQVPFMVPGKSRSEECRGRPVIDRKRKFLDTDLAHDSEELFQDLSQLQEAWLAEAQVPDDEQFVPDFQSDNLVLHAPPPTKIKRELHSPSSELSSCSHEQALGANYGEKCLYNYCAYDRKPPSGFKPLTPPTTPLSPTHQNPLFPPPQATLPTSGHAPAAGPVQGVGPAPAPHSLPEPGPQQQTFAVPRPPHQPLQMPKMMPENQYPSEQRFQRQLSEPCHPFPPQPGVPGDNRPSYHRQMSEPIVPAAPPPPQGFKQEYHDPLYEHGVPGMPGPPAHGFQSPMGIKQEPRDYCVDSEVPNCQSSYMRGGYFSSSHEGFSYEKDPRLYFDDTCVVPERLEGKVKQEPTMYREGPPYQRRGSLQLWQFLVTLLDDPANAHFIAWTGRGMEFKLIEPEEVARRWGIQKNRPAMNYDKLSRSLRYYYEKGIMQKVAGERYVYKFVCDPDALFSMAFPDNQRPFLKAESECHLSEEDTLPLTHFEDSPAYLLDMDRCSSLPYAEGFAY

On to ACTGGA, for which the binding signal with GABPA is 1.12 fold enrichment (6-mer frequency, TF over GST control); with ERG, 1.08 fold enrichment (6-mer frequency, TF over GST control); with ELF1, 1.03 fold enrichment (6-mer frequency, TF over GST control); in the assay with EHF it was 1.02 fold enrichment (6-mer frequency, TF over GST control); with SPIB it was 1.03 fold enrichment (6-mer frequency, TF over GST control); with FEV it was 1 fold enrichment (6-mer frequency, TF over GST control). Moreover, the binding signal in the assay with ETV5 was 1.09 fold enrichment (6-mer frequency, TF over GST control); in the assay with ELF4 it was 1.1 fold enrichment (6-mer frequency, TF over GST control); with ETV2, 1.17 fold enrichment (6-mer frequency, TF over GST control); with ELF3, 1.1 fold enrichment (6-mer frequency, TF over GST control); with ETV1, 1.06 fold enrichment (6-mer frequency, TF over GST control); in the assay with ERF, 1.03 fold enrichment (6-mer frequency, TF over GST control). The binding signal was 1.02 fold enrichment (6-mer frequency, TF over GST control) in the assay with ETV3L; 1.02 fold enrichment (6-mer frequency, TF over GST control) in the assay with SPDEF; 1.01 fold enrichment (6-mer frequency, TF over GST control) with ETV7; 1.05 fold enrichment (6-mer frequency, TF over GST control) in the assay with ETV3.

(Values after paper PMC7862700, “An all-to-all approach to the identification of sequence-specific readers for epigenetic DNA modifications on cytosine”.)
